Assay results as given in PubChem BioAssay (NCI).
The panel holds about 83,000 compounds, 20% with a hit somewhere; the sample as a whole holds those more often.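 Plates (96-well) were seeded with cells, treated with compound at one concentration, and incubated for 48 hours before percent growth was determined.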 Active and inactive are the calls of the source. The calls were made as follows: active = growth percent below 10; inactive = the rest.

What was measured:
Assay in all cases: NCI-60 one-dose screen, 48 h (100 = growth as untreated, 0 = no growth, -100 = all killed)
Conditions in all cases: 10 µM unless noted
NCI-H23 lung = test system: NCI-H23 lung
NCI-H226 lung = test system: NCI-H226 lung
NCI-H322M lung = test system: NCI-H322M lung
HOP-62 NSCLC = test system: HOP-62 NSCLC
NCI-H460 lung = test system: NCI-H460 lung
HOP-92 NSCLC = test system: HOP-92 NSCLC
NCI-H522 lung = test system: NCI-H522 lung
A549/ATCC NSCLC = test system: A549/ATCC NSCLC
786-0 renal = test system: 786-0 renal
COLO 205 colon = test system: COLO 205 colon
DU-145 prostate = test system: DU-145 prostate
K-562 leukemia = test system: K-562 leukemia
MALME-3M melanoma = test system: MALME-3M melanoma
MDA-MB-231 breast = test system: MDA-MB-231 breast
RXF 393 renal = test system: RXF 393 renal
SF-268 CNS = test system: SF-268 CNS
SF-295 CNS = test system: SF-295 CNS
SF-539 CNS = test system: SF-539 CNS
UACC-257 melanoma = test system: UACC-257 melanoma
M14 melanoma = test system: M14 melanoma

Measured: growth

CNC(=O)c1cc(Oc2cccc3nc(NC(=O)Nc4cc(C(F)(F)F)cc(C(F)(F)F)c4)ccc23)ccn1
inactive: NCI-H23 lung 50.8% | NCI-H226 lung 43.1% | NCI-H322M lung 25.5% | NCI-H460 lung 34.9% | NCI-H522 lung 24.3% | A549/ATCC NSCLC 18.6% | COLO 205 colon 53.9% | DU-145 prostate 45.4% | K-562 leukemia 71.9% | MALME-3M melanoma 21.3% | MDA-MB-231 breast 23.3% | RXF 393 renal 27.5% | SF-268 CNS 36.1% | SF-295 CNS 30.3% | SF-539 CNS 38.9% | UACC-257 melanoma 57.7%
active: HOP-62 NSCLC 6.73% | HOP-92 NSCLC -23.7% | 786-0 renal -35.6%

O=C1/C(=C\c2cn(CC(O)CN3CCCCC3)c3ccccc23)c2ccccc2N1c1c(Cl)cccc1Cl (centres undefined)
active: NCI-H23 lung -47.4% | NCI-H226 lung -73.9% | NCI-H322M lung -90.4% | HOP-62 NSCLC -91% | NCI-H460 lung -82.7% | HOP-92 NSCLC -87.4% | NCI-H522 lung -77.5% | A549/ATCC NSCLC -90.4% | 786-0 renal -72.6% | COLO 205 colon -99.1% | DU-145 prostate -99.8% | K-562 leukemia -35.6% | MALME-3M melanoma -65.9% | MDA-MB-231 breast -81.6% | RXF 393 renal -87.6% | SF-268 CNS -76.8% | SF-295 CNS -82.7% | SF-539 CNS -82.4% | UACC-257 melanoma -98.1%

CCN(CCO)CCC(=O)c1ccc([N+](=O)[O-])cc1
inactive: NCI-H23 lung 102% | NCI-H226 lung 99.5% | NCI-H322M lung 101% | HOP-62 NSCLC 109% | NCI-H460 lung 111% | HOP-92 NSCLC 92.9% | NCI-H522 lung 100% | A549/ATCC NSCLC 103% | 786-0 renal 103% | COLO 205 colon 116% | DU-145 prostate 103% | K-562 leukemia 101% | MALME-3M melanoma 102% | MDA-MB-231 breast 115% | RXF 393 renal 106% | SF-268 CNS 97% | SF-295 CNS 103% | SF-539 CNS 105% | UACC-257 melanoma 105%

O=C(Oc1ccc(Cl)cc1[N+](=O)[O-])Oc1ccc(Cl)cc1[N+](=O)[O-]
inactive: NCI-H23 lung 105% | NCI-H226 lung 117% | NCI-H322M lung 122% | HOP-62 NSCLC 113% | NCI-H460 lung 111% | HOP-92 NSCLC 93.4% | NCI-H522 lung 104% | A549/ATCC NSCLC 99.2% | 786-0 renal 119% | COLO 205 colon 122% | DU-145 prostate 116% | K-562 leukemia 90.2% | MALME-3M melanoma 135% | MDA-MB-231 breast 126% | RXF 393 renal 124% | SF-268 CNS 105% | SF-295 CNS 119% | SF-539 CNS 109% | UACC-257 melanoma 107%

CN(C)CCOc1ccc(/C(=C(/CCCl)c2ccccc2)c2ccccc2)cc1
active: HOP-62 NSCLC -18.8% | NCI-H460 lung -73.3% | HOP-92 NSCLC -4.94% | 786-0 renal -28.5% | COLO 205 colon -93.6% | K-562 leukemia 1.34% | MALME-3M melanoma -57.8% | MDA-MB-231 breast -11% | RXF 393 renal -41.7% | SF-295 CNS 4.51% | SF-539 CNS 1.72% | UACC-257 melanoma -52.4% | M14 melanoma -52.2%
inactive: NCI-H23 lung 28.5% | NCI-H226 lung 59.1% | NCI-H322M lung 37.1% | NCI-H522 lung 10.8% | A549/ATCC NSCLC 26.4% | DU-145 prostate 49.6% | SF-268 CNS 33%

COC(=O)c1c(C)[nH]c(/C=C2\N=C(c3ccc[nH]3)C=C2OC)c1C
inactive: NCI-H23 lung 10% | SF-268 CNS 18.3%
active: NCI-H226 lung -16% | NCI-H322M lung -2.96% | HOP-62 NSCLC -17.5% | NCI-H460 lung 4.82% | HOP-92 NSCLC -41.8% | NCI-H522 lung -60.1% | A549/ATCC NSCLC -24.4% | 786-0 renal -27.7% | COLO 205 colon -54.2% | DU-145 prostate 9.5% | K-562 leukemia 4.3% | MALME-3M melanoma -69.3% | MDA-MB-231 breast -40.2% | RXF 393 renal -33.9% | SF-295 CNS -56.7% | SF-539 CNS -59.7% | UACC-257 melanoma -49%

C#CCNC(=O)CC[C@]1(C)[C@H]2CC[C@@H]3[C@@H]([C@@](C)(O)CCC=C(C)C)CC[C@@]3(C)[C@]2(C)CC[C@H]1C(=C)C
inactive: NCI-H23 lung 16.3% [100 µM] | NCI-H226 lung 51.5% [100 µM] | NCI-H322M lung 75.7% [100 µM] | HOP-62 NSCLC 51.5% [100 µM] | NCI-H460 lung 33.7% [100 µM] | A549/ATCC NSCLC 37.7% [100 µM] | COLO 205 colon 42.7% [100 µM] | DU-145 prostate 52.7% [100 µM] | RXF 393 renal 30.6% [100 µM] | SF-295 CNS 49% [100 µM] | UACC-257 melanoma 61.5% [100 µM]
active: HOP-92 NSCLC -25.5% [100 µM] | NCI-H522 lung -73.1% [100 µM] | 786-0 renal -67.9% [100 µM] | K-562 leukemia 5.99% [100 µM] | MALME-3M melanoma -73.6% [100 µM] | MDA-MB-231 breast -24.5% [100 µM] | SF-268 CNS -28.8% [100 µM] | SF-539 CNS -81% [100 µM]

CCNC(=O)N1CCc2c(Cl)c3c(c(OC)c2[C@@H]1[C@H]1OCc2c1ccc(OC)c2OC)OCCO3
active: NCI-H460 lung 9.88% | COLO 205 colon -11% | RXF 393 renal -39.8% | SF-295 CNS 8.12% | SF-539 CNS -41.3% | M14 melanoma 1.38%
inactive: NCI-H23 lung 32.6% | NCI-H226 lung 60.1% | NCI-H322M lung 30.1% | HOP-62 NSCLC 35.3% | HOP-92 NSCLC 44.5% | NCI-H522 lung 11.6% | A549/ATCC NSCLC 35.2% | 786-0 renal 26.9% | DU-145 prostate 10.9% | K-562 leukemia 10.4% | MALME-3M melanoma 29.6% | MDA-MB-231 breast 43.2% | SF-268 CNS 45.3% | UACC-257 melanoma 55.3%

COc1c(B(O)O)cccc1-c1nc2ccc3[nH]ncc3c2c2c1CCC2
active: RXF 393 renal 4.27%
inactive: NCI-H23 lung 75.5% | NCI-H226 lung 68.3% | NCI-H322M lung 57.6% | HOP-62 NSCLC 48.7% | NCI-H460 lung 47.9% | HOP-92 NSCLC 72.1% | NCI-H522 lung 62.7% | A549/ATCC NSCLC 60.2% | 786-0 renal 55.7% | COLO 205 colon 66.2% | DU-145 prostate 63.3% | K-562 leukemia 77.9% | MALME-3M melanoma 98.4% | MDA-MB-231 breast 40.7% | SF-268 CNS 65.9% | SF-295 CNS 86.9% | SF-539 CNS 54.7% | UACC-257 melanoma 111% | M14 melanoma 65%

N#C/C(C(=O)c1ccccc1)=C1/C(=O)Nc2ccc(Br)cc21
inactive: NCI-H23 lung 94.4% | NCI-H226 lung 96.6% | NCI-H322M lung 101% | HOP-62 NSCLC 84.1% | NCI-H460 lung 105% | HOP-92 NSCLC 109% | NCI-H522 lung 99.1% | A549/ATCC NSCLC 104% | 786-0 renal 101% | COLO 205 colon 113% | DU-145 prostate 108% | K-562 leukemia 91.3% | MALME-3M melanoma 96.7% | MDA-MB-231 breast 95.5% | RXF 393 renal 111% | SF-268 CNS 103% | SF-295 CNS 100% | SF-539 CNS 94.7% | UACC-257 melanoma 97.9% | M14 melanoma 107%

C#C[C@]1(O)CC[C@H]2[C@@H]3CC=C4c5nc(N)sc5CC[C@]4(C)[C@H]3CC[C@@]21C
active: 786-0 renal -0.771% | RXF 393 renal -22.4% | SF-295 CNS -43.6% | SF-539 CNS -32%
inactive: NCI-H23 lung 78% | NCI-H226 lung 83.8% | NCI-H322M lung 79.7% | HOP-62 NSCLC 62.5% | NCI-H460 lung 86.9% | HOP-92 NSCLC 62.2% | NCI-H522 lung 56.6% | A549/ATCC NSCLC 65.9% | COLO 205 colon 80.5% | DU-145 prostate 71.2% | K-562 leukemia 29.7% | MALME-3M melanoma 42.1% | MDA-MB-231 breast 45.4% | SF-268 CNS 62.8% | UACC-257 melanoma 72.8% | M14 melanoma 81.1%

Nc1cccc2c1C(=O)c1cccc(NC(=O)c3ccccc3)c1C2=O
inactive: NCI-H23 lung 29.9% | NCI-H226 lung 52.2% | HOP-62 NSCLC 38.7% | HOP-92 NSCLC 53.2% | A549/ATCC NSCLC 28.6% | 786-0 renal 37.5% | K-562 leukemia 13.3% | MDA-MB-231 breast 38.4% | SF-268 CNS 51.5% | UACC-257 melanoma 56.2% | M14 melanoma 14.2%
active: NCI-H322M lung -7.76% | NCI-H460 lung 7.2% | NCI-H522 lung -28.5% | COLO 205 colon -11.5% | DU-145 prostate 6.99% | MALME-3M melanoma -17% | RXF 393 renal -10.7% | SF-295 CNS -30.3% | SF-539 CNS -2.57%

CC1Cc2c(ncnc2-n2cnc3ccccc32)N(C)c2ccccc21 (centres undefined)
inactive: NCI-H23 lung 48.5% | NCI-H226 lung 58.6% | NCI-H322M lung 63.7% | HOP-62 NSCLC 32.3% | NCI-H460 lung 18.7% | HOP-92 NSCLC 36.3% | NCI-H522 lung 20% | A549/ATCC NSCLC 39.3% | 786-0 renal 39.2% | COLO 205 colon 20.9% | DU-145 prostate 50.3% | K-562 leukemia 15.5% | MALME-3M melanoma 64.5% | MDA-MB-231 breast 29.4% | RXF 393 renal 34% | SF-268 CNS 49% | SF-295 CNS 18.9% | SF-539 CNS 17% | UACC-257 melanoma 53.1% | M14 melanoma 12.9%

NNC(=O)c1ccc(C(=O)NN)cc1
inactive: NCI-H23 lung 101% | NCI-H226 lung 97.6% | NCI-H322M lung 102% | HOP-62 NSCLC 115% | NCI-H460 lung 104% | HOP-92 NSCLC 104% | NCI-H522 lung 101% | A549/ATCC NSCLC 100% | 786-0 renal 114% | COLO 205 colon 138% | DU-145 prostate 109% | K-562 leukemia 112% | MALME-3M melanoma 98% | MDA-MB-231 breast 117% | RXF 393 renal 111% | SF-268 CNS 106% | SF-295 CNS 106% | SF-539 CNS 115% | UACC-257 melanoma 94.6% | M14 melanoma 114%
